# Data from PubChem BioAssay (Tox21).
# A number with no mark means an inactive call. Results filed as inconclusive are left out. Entries that show only a call come without a potency. Calls of active or inactive are those of the source. The call rests on the fitted dose curve; in most records, active means well fitted curve in the direction sought with a large enough effect in the repeat runs; inconclusive means weak or mixed curves; inactive means no such curve, though single readings can be large; an effect the other way counts as inactive or inconclusive.
# Tests used:
# [1] = Caspase-3/7 induction in HepG2 cells by small molecules, qHTS assay (AID 1346978); further: nearly all actives have a fitted effect of over 15% in size
# In short: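 Wild-type HepG2 cells (2,000/well) were settled 5 h at 37 C, 5% CO2, then exposed to compounds in DMSO for 17 h. Caspase-3/7 activity was read by luminescence 30 min after adding Caspase-Glo 3/7 reagent at room temperature.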
# [2] = Caspase-3/7 induction in CHO-K1 cells by small molecules, qHTS cell viability counter screen (AID 1346979); further: nearly all actives have a fitted effect of over 35% in size
# In short: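 Wild-type CHO-K1 cells were seeded at 1,500 per well, rested 5hr at 37 C, then exposed to compounds in DMSO. After 16hr, CellTiter-Fluor reagent was added and fluorescence read 1hr later as the viability measure.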
# [3] = Caspase-3/7 induction in CHO-K1 cells by small molecules, qHTS assay (AID 1346980); further: nearly all actives have a fitted effect of over 15% in size
# In short: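 Wild-type cells were seeded at 1,500 per well and settled 5 hr at 37 C, 5% CO2, then exposed to DMSO-dissolved compounds for 17 hr. Caspase-Glo 3/7 reagent was added, and luminescence was read after 30min at room temperature.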
# [4] = Caspase-3/7 induction in HepG2 cells by small molecules, qHTS cell viability counter screen (AID 1346981); further: series mostly up to about 92 µM; nearly all actives have a fitted effect of over 30% in size
# In short: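 Wild-type HepG2 cells, 2,000/well, settled 5 hr at 37 C, 5% CO2 before compound addition. Viability read by CellTiter-Fluor fluorescence, reagent added after 16 hr compound exposure, then 1 hr at 37C, in the same wells as the caspase read.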
# [5] = target: Nuclear receptor subfamily 1 group I member 2 (Homo sapiens) (UniProt O75469); assay: Human pregnane X receptor (PXR) small molecule agonists, qHTS assay (AID 1346982); further: nearly all actives have a fitted effect of over 35% in size; further: potency means the concentration at half of the fitted maximal effect
# Nuclear receptor subfamily 1 group I member 2 (Homo sapiens), sequence (O75469 whole entry, looked up): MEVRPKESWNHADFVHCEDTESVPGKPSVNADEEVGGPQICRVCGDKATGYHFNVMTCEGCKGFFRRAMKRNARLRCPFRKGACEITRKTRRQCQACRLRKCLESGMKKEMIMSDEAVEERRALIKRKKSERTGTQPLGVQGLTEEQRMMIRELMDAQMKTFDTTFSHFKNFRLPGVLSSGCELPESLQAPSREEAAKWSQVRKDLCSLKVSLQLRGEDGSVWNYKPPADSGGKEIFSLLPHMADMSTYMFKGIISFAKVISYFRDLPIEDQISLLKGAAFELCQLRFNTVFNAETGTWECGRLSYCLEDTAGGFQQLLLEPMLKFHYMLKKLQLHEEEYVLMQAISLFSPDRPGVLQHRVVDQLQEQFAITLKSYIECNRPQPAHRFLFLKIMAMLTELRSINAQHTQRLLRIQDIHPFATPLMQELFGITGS
# In short: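 PXR-Luc HepG2 reporter cells (CYP3A4-driven luciferase) in 5% charcoal-stripped FBS medium, plated 5 h before compound addition, then treated 24 h at 37C. Luciferase read by ONE-Glo luminescence after 30 min at room temperature.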
# [6] = target: Nuclear receptor subfamily 1 group I member 2 (Rattus norvegicus) (UniProt Q9R1A7); assay: Rat pregnane X receptor (rPXR) activation by small molecules, qHTS assay (AID 1346983); conditions: rPXR luciferase reporter cells, One-Glo luminescence, 24 h; max activation: stronger effect = higher value; further: nearly all actives have a fitted effect of over 20% in size
# Nuclear receptor subfamily 1 group I member 2 (Rattus norvegicus), sequence (Q9R1A7 whole entry, looked up): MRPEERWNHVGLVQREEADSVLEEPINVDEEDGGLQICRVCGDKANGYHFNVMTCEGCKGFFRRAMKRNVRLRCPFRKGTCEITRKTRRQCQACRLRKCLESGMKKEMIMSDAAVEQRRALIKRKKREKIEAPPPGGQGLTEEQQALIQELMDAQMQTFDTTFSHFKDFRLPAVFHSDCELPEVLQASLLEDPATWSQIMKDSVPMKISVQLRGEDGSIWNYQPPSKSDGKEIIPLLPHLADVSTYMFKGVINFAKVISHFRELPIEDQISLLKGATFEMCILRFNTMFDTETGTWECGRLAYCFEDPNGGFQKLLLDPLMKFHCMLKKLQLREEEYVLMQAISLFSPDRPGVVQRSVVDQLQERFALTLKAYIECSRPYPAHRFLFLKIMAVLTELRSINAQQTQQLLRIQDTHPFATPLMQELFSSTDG
# In short: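 Cell-based rPXR luciferase reporter assay, 2,000 cells per well, rested 5hr at 37 C before compound addition in DMSO, then 24 hr at 37 C. One-Glo reagent was added and luminescence read after 30 min at room temperature.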
# [7] = target: Nuclear receptor subfamily 1 group I member 2 (Homo sapiens) (UniProt O75469); assay: CYP3A4 induction through human pregnane X receptor (PXR) by small molecules, qHTS assay (AID 1346984); further: nearly all actives have a fitted effect of over 40% in size
# In short: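 DPX-2 HepG2 cells carrying a PXR response element and CYP3A4-promoter luciferase construct, treated with compounds 24 hr at 37C. Then P450-Glo CYP3A4 Luciferin-IPA substrate (3uM final) for 3 hr at 37C, One-Glo added, luminescence read.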
# [8] = target: Nuclear receptor subfamily 1 group I member 2 (Homo sapiens) (UniProt O75469); assay: Human pregnane X receptor (PXR) activation by small molecules, qHTS assay (AID 1346985); further: nearly all actives have a fitted effect of over 40% in size
# In short: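 DPX-2 cells (HepG2 co-transfected with a PXR response element and a CYP3A4-promoter luciferase construct) were seeded at 2,000 per well, rested 5 hr at 37C, then exposed to DMSO-dissolved compounds for 24 hr. Activation was read as luciferase luminescence.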
# [9] = target: Cytochrome P450 2D6 (Homo sapiens) (UniProt P10635); assay: Cytochrome P450 Family 2 Subfamily D Member 6 (CYP2D6) small molecule antagonists: luciferase reporter qHTS assay (AID 1671196); further: nearly all actives have a fitted effect of over 50% in size; further: potency means the concentration at half of the fitted maximal effect
# Cytochrome P450 2D6 (Homo sapiens), sequence (P10635 whole entry, looked up): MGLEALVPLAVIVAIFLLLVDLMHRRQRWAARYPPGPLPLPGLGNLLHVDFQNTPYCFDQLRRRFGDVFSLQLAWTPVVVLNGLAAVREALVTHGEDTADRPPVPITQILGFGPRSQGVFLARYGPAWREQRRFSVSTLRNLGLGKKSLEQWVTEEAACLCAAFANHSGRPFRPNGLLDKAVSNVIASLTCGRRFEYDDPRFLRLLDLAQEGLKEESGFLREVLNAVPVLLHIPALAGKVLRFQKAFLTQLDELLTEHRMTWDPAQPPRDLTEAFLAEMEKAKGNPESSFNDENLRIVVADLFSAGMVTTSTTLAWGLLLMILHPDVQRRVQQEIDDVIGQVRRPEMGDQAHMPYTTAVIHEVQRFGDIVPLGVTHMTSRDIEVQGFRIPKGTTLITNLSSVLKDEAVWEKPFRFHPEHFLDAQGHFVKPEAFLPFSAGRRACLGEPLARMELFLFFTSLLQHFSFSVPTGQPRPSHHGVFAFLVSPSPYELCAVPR
# In short: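 Cell-free P450-Glo system: CYP2D6 with proluciferin substrate was pre-incubated with compound for 10 min, then reacted with NADPH regeneration for 1 h at room temperature. Luciferin product was detected after 20 min, and data were reported as relative luminescence units.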
# [10] = target: Cytochrome P450 2C19 (Homo sapiens) (UniProt P33261); assay: Cytochrome P450 Family 2 Subfamily C Member 19 (CYP2C19) small molecule antagonists: luciferase reporter qHTS assay (AID 1671197); further: nearly all actives have a fitted effect of over 65% in size; further: potency means the concentration at half of the fitted maximal effect
# Cytochrome P450 2C19 (Homo sapiens), sequence (P33261 whole entry, looked up): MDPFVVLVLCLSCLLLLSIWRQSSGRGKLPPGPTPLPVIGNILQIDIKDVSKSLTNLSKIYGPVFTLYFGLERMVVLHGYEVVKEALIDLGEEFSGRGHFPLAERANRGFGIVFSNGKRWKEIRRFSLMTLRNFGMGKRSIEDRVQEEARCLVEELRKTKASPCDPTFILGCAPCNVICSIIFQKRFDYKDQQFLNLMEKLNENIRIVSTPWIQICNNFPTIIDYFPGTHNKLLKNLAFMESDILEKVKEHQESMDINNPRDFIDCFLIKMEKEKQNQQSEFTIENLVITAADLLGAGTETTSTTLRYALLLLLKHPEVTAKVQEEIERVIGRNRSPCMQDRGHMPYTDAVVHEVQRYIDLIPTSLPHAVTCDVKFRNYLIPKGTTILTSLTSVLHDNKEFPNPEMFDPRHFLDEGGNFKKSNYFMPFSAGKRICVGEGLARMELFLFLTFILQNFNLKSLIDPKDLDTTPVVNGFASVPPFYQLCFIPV
# In short: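 Light output is proportional to CYP2C19 activity: proluciferin substrate is converted to luciferin, then detected by a luciferin detection reagent that also stops the 1 h, 37C NADPH-driven reaction. Ketoconazole serves as positive control.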
structure (smiles),measurement,setting,value
Cc1ccnc(NS(=O)(=O)c2ccc(N)cc2)n1,outcome,[1],inactive
same,Potency,[2],inactive
same,outcome,[3],inactive
same,Potency,[4],inactive
same,Potency,[5],inactive
same,max activation,[6],-0.793%
same,Potency,[7],inactive
same,Potency,[8],inactive
same,Potency,[9],inactive
same,Potency,[10],inactive
CN(C)CCCCCCN(C)C,outcome,[1],inactive
same,Potency,[2],inactive
same,outcome,[3],inactive
same,Potency,[4],inactive
C[N+]1(C)CCCC(OC(=O)C(O)(c2ccccc2)c2ccccc2)C1 (centres undefined),outcome,[1],inactive
same,Potency,[2],inactive
same,outcome,[3],inactive
same,Potency,[4],inactive
same,Potency,[5],inactive
same,max activation,[6],-3.64%
same,Potency,[7],inactive
same,Potency,[8],inactive
same,Potency,[9],4.9 µM (active)
same,Potency,[10],inactive
Cc1ncc(COP(=O)(O)O)c(C=O)c1O,outcome,[1],inactive
same,Potency,[2],inactive
same,outcome,[3],inactive
same,Potency,[4],inactive
same,Potency,[5],inactive
same,max activation,[6],-2.51%
same,Potency,[7],inactive
same,Potency,[8],inactive
same,Potency,[9],inactive
same,Potency,[10],inactive
C[N+]1(C)[C@@H]2CC(OC(=O)[C@H](CO)c3ccccc3)C[C@H]1[C@@H]1O[C@@H]12 (some centres undefined),outcome,[1],inactive
same,Potency,[2],inactive
same,outcome,[3],inactive
same,Potency,[4],inactive
same,Potency,[5],inactive
same,max activation,[6],-0.815%
same,Potency,[7],inactive
same,Potency,[8],inactive
same,Potency,[9],inactive
same,Potency,[10],inactive
CCN[C@H]1C[C@H](C)S(=O)(=O)c2sc(S(N)(=O)=O)cc21,outcome,[1],inactive
same,Potency,[2],inactive
same,outcome,[3],inactive
same,Potency,[4],inactive
same,Potency,[5],inactive
same,max activation,[6],0.198%
same,Potency,[7],inactive
same,Potency,[8],inactive
same,Potency,[9],inactive
Cc1c(N)c(=O)n(-c2ccccc2)n1C,outcome,[1],inactive
same,Potency,[2],inactive
same,outcome,[3],inactive
same,Potency,[4],inactive
Nc1ccncc1N,outcome,[1],inactive
same,Potency,[2],inactive
same,outcome,[3],inactive
same,Potency,[4],inactive
same,Potency,[5],inactive
same,max activation,[6],-0.418%
same,Potency,[7],inactive
same,Potency,[8],inactive
same,Potency,[9],inactive
same,Potency,[10],inactive
CC(C)COC(=O)c1ccc(N)cc1,outcome,[1],inactive
same,Potency,[2],inactive
same,outcome,[3],inactive
same,Potency,[4],inactive
same,Potency,[5],21.1 µM (active)
same,max activation,[6],0.562%
same,Potency,[7],inactive
same,Potency,[8],inactive
same,Potency,[9],inactive
same,Potency,[10],21.9 µM (active)
CCCCc1nc(Cl)c(CO)n1Cc1ccc(-c2ccccc2-c2nn[nH]n2)cc1,outcome,[1],inactive
same,Potency,[2],inactive
same,outcome,[3],inactive
same,Potency,[4],inactive
same,Potency,[5],inactive
same,max activation,[6],-3.95%
same,Potency,[7],inactive
same,Potency,[8],inactive
same,Potency,[10],inactive
CCCC(=O)O[C@]1(C(=O)CC)CC[C@H]2[C@@H]3CCC4=CC(=O)CC[C@]4(C)[C@H]3[C@@H](O)C[C@@]21C,outcome,[1],inactive
same,Potency,[2],inactive
same,outcome,[3],inactive
same,Potency,[4],inactive
same,Potency,[5],3.76 µM (active)
OCCc1ccccn1,outcome,[1],inactive
same,Potency,[2],inactive
same,outcome,[3],inactive
same,Potency,[4],inactive
same,Potency,[5],inactive
same,Potency,[9],inactive
same,Potency,[10],inactive
CNCCO,outcome,[1],inactive
same,Potency,[2],inactive
same,outcome,[3],inactive
same,Potency,[4],inactive
same,Potency,[5],inactive
same,Potency,[9],inactive
same,Potency,[10],inactive
Cc1ccc(-c2ccccc2C#N)cc1,outcome,[1],inactive
same,Potency,[2],inactive
same,outcome,[3],inactive
same,Potency,[4],inactive
same,Potency,[5],inactive
same,Potency,[9],inactive
same,Potency,[10],17.4 µM (active)
C[N+]1(CC2COC(c3ccccc3)(c3ccccc3)O2)CCCCC1 (centres undefined),caspase activation,[1],-0.482% [at 19 µM]
same,"activity change, negative = cytotoxicity",[2],2.24% [at 19 µM]
same,caspase-3/7 activation,[3],-0.436% [at 19 µM]
same,"activity change, negative = cytotoxicity",[4],9.88% [at 19 µM]
same,activation,[5],5.26% [at 19 µM]
same,Potency,[9],1.69 µM (active)
same,Potency,[10],inactive
COc1c(N2CCNC(C)C2)c(F)cc2c(=O)c(C(=O)O)cn(C3CC3)c12 (centres undefined),outcome,[1],inactive
same,Potency,[2],inactive
same,outcome,[3],inactive
same,Potency,[4],inactive
same,Potency,[5],inactive
same,Potency,[9],inactive
same,Potency,[10],inactive
O=S(=O)(O)c1cccc2ccccc12,outcome,[1],inactive
same,Potency,[2],inactive
same,outcome,[3],inactive
same,Potency,[4],inactive
same,Potency,[5],inactive
same,Potency,[9],inactive
CC12CCC(C(=O)C1=O)C2(C)C (centres undefined),outcome,[1],inactive
same,Potency,[2],inactive
same,outcome,[3],inactive
same,Potency,[4],inactive
same,Potency,[5],inactive
same,Potency,[9],inactive
same,Potency,[10],inactive
Cc1coc2ccccc2c1=O,outcome,[1],inactive
same,Potency,[2],inactive
same,outcome,[3],inactive
same,Potency,[4],inactive
same,Potency,[5],inactive
same,Potency,[9],inactive
same,Potency,[10],inactive
CCCCS(=O)(=O)N[C@@H](Cc1ccc(OCCCCC2CCNCC2)cc1)C(=O)O,outcome,[1],inactive
same,Potency,[2],inactive
same,outcome,[3],inactive
same,Potency,[4],inactive
same,Potency,[5],inactive
same,Potency,[9],inactive
same,Potency,[10],inactive
CC(C)=CCC/C(C)=C/C#N,outcome,[1],inactive
same,Potency,[2],inactive
same,outcome,[3],inactive
same,Potency,[4],inactive
same,Potency,[5],inactive
same,Potency,[9],inactive
CC1=NS(=O)(=O)c2cc(Cl)ccc2N1,outcome,[1],inactive
same,Potency,[2],inactive
same,outcome,[3],inactive
same,Potency,[4],inactive
same,Potency,[5],inactive
same,Potency,[9],inactive
same,Potency,[10],inactive
CCC(=O)OCc1ccccc1,outcome,[1],inactive
same,Potency,[2],inactive
same,outcome,[3],inactive
same,Potency,[4],inactive
same,Potency,[5],inactive
same,Potency,[9],inactive
same,Potency,[10],inactive
CCCCOCCOC(=O)CCCCCCCCC(=O)OCCOCCCC,outcome,[1],inactive
same,Potency,[2],inactive
same,outcome,[3],inactive
same,Potency,[4],inactive
same,Potency,[5],inactive
same,Potency,[9],inactive
same,Potency,[10],31.7 µM (active)
CC(CC=O)CC(C)(C)C (centres undefined),outcome,[1],inactive
same,Potency,[2],inactive
same,outcome,[3],inactive
same,Potency,[4],inactive
same,Potency,[5],54.5 µM (active)
same,Potency,[9],inactive
same,Potency,[10],inactive
OCCCCCO,outcome,[1],inactive
same,Potency,[2],inactive
same,outcome,[3],inactive
same,Potency,[4],inactive
same,Potency,[5],inactive
same,Potency,[9],inactive
same,Potency,[10],inactive
